Measured values from PubChem BioAssay (NCATS).
Results filed as inconclusive are left out. Where a call stands in place of a potency, no number is given. Calls of active or inactive are those of the source. Unless noted, calls follow the shape of the dose curve; as a rule, active = well fitted curve in the direction sought with a large enough effect; inconclusive = small, poorly fitted or top-dose-only effect, or another doubt; inactive = no such curve, though single readings can be large; an effect the other way counts as inactive or inconclusive.

Key:
[1] = target: Estrogen receptor (Homo sapiens) (UniProt P03372); experiment: qHTS assay for small molecule antagonists of estrogen receptor alpha signaling (AID 588513; active = well fitted curve in the direction sought with a large enough effect in the signal ratio, with a control signal flat, not every such curve was filed as active; the % refers to the signal ratio)
How it was run: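 Antagonist mode: inhibition of 0.5 nM 17-beta-estradiol-driven beta-lactamase reporter in HEK 293 ER-alpha-UAS-bla cells, 18 h at 37C, CCF4 readout after 2 h at RT. Normalised to estradiol and DMSO; titration fitted to Hill.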

[2] = target: Estrogen receptor (Homo sapiens) (UniProt P03372); experiment: qHTS assay for small molecule agonists of estrogen receptor alpha signaling (AID 588514; calls by dose curve; also: nearly all actives have a fitted effect of over 70% in size)
How it was run: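 ER-alpha-UAS-bla GripTite HEK293 cells, 5000/well in 2% charcoal/dextran-stripped FBS medium, treated with compound titrations 18 h at 37 C. CCF4 beta-lactamase read by fluorescence after 2 h RT; normalised to 20 nM 17-beta-estradiol (100%) and DMSO (0%), Hill fit for EC50 and efficacy.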

[3] = target: Glucocorticoid receptor (Homo sapiens) (UniProt P04150); experiment: qHTS assay for small molecule antagonists of glucocorticoid receptor signaling (AID 588533; active = well fitted inhibition curve with a large enough effect in the signal ratio, with a control signal flat, not every such curve was filed as active; the % refers to the signal ratio;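 also: cells stimulated with 2 nM dexamethasone as agonist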)
How it was run: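 Antagonist-mode qHTS: compound titrations added to GRE-bla HeLa cells, then dexamethasone 2 nM final; 18 h, 37 C. CCF4 FRET fluorescence normalized to dexamethasone and DMSO; IC50 from Hill fit.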

[4] = qHTS assay for small molecule antagonists of peroxisome proliferator-activated receptor delta signaling (AID 588535; active = well fitted inhibition curve with a large enough effect in the signal ratio, with a control signal flat, not every such curve was filed as active; the % refers to the signal ratio;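 as to max response: cells co-treated with a PPAR-delta agonist as stimulator during compound exposure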); details: HEK293T PPARd-UAS-bla, beta-lactamase FRET ratio, 18 h; 460 nm channel
How it was run: (§1)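 HEK293T PPAR-delta-UAS-bla cells, 4000/well, 2% charcoal/dextran FBS; 5 h 37 C; cpd titration; 18 h 37 C; CCF4 2 h RT; FI 460/530 nm; Hill fit → IC50, efficacy.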

[5] = target: Peroxisome proliferator-activated receptor delta (Homo sapiens) (UniProt Q03181); experiment: as above
How it was run: as §1

[6] = target: Peroxisome proliferator-activated receptor gamma (Homo sapiens) (UniProt P37231); experiment: qHTS assay for small molecule agonists of peroxisome proliferator-activated receptor gamma signaling (AID 588536; active = well fitted curve in the direction sought with a large enough effect in the signal ratio, with a control signal flat, not every such curve was filed as active; the % refers to the signal ratio)
How it was run: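 HEK293 UAS-bla reporter line, 1% charcoal/dextran FBS; titration, 16 h, 37 C; CCF4 loading 2 h RT; fluorescence 460/530 nm. Normalized to rosiglitazone 2 uM = 100%, DMSO = 0%.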

[7] = qHTS assay for small molecule agonists of retinoid X receptor alpha signaling (AID 588544; calls by dose curve); details: HEK293T RXRa-UAS-bla, beta-lactamase reporter, 18 h; 530 nm emission
[8] = target: Retinoic acid receptor RXR-alpha (Homo sapiens) (UniProt P19793); experiment: as above
[9] = target: Thyroid hormone receptor beta (Homo sapiens) (UniProt P10828); experiment: qHTS assay for small molecule agonists of thyroid hormone receptor beta signaling (AID 588545; calls by dose curve)
How it was run: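 Agonist activity was read as beta-lactamase CCF4 fluorescence (405 ex, 460/530 em), scaled between DMSO (0%) and 10 nM T3 (100%), then Hill-fitted for EC50 and efficacy. HEK 293 TR-UAS-bla cells in 2% charcoal/dextran FBS medium were exposed 18 h at 37 C.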

[10] = qHTS assay for small molecule antagonists of retinoid X receptor alpha signaling (AID 588546; active = well fitted inhibition curve with a large enough effect in the signal ratio, with a control signal flat, not every such curve was filed as active; the % refers to the signal ratio;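 also: cells stimulated with 9-cis-retinoic acid as agonist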); details: HEK293T RXRa-UAS-bla, beta-lactamase ratio, antagonist mode; measured here: W530 green channel, cytotoxicity proxy
How it was run: (§2)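 Beta-lactamase reporter inhibition, read as CCF4 fluorescence ratio (ex 405, em 460/530 nm) after 2 h at RT. HEK293T UAS-bla cells, 2500/well, were stimulated with 9-cis-RA at 500 or 100 nM final alongside test compound for 18 h at 37 C.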

[11] = target: Retinoic acid receptor RXR-alpha (Homo sapiens) (UniProt P19793); experiment: as above; details: HEK293T RXRa-UAS-bla, beta-lactamase ratio, antagonist mode
How it was run: as §2

[12] = qHTS assay for environmental chemicals that activate the Aryl hydrocarbon Receptor (AhR) signaling pathway (AID 651777); details: 1A2-DRE human hepatoma cells, luciferase, 24 h; activation: stronger effect = higher value; also: nearly all actives have a fitted effect of over 15% in size
How it was run: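 AhR activation is scored as a rise in luciferase from a stable DRE–CYP1A2 promoter construct in human hepatoma cells. Treatment lasts 24 hr at 37 C; detection uses One-Glo after 30 min at room temperature.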

[13] = target: Peroxisome proliferator-activated receptor alpha (Homo sapiens) (UniProt Q07869); experiment: qHTS assay for small molecule agonists of the peroxisome proliferator-activated receptor alpha (PPARalpha) signaling pathway (AID 651778); details: PathHunter PPARalpha complementation, chemiluminescence, 6 h; max response: stronger effect = higher value
How it was run: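 Chemiluminescence from complemented enzyme reported PPARalpha activation in cells after 6 hr of compound treatment at 37 C. The detection reagent was incubated for 60 min at room temperature, and compounds were scored as agonists.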

[14] = qHTS assay for small molecule agonists of the antioxidant response element (ARE) signaling pathway measured by Nrf2-dependant transcriptional activity - cell viability counter screen (AID 720653; active = well fitted curve in the direction sought with a large enough effect in the repeat runs; an effect the other way counts as inactive or inconclusive); details: ARE-bla HepG2 viability, CellTiter-Glo ATP luminescence, 16 h; max response: stronger effect = lower value
How it was run: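 Cytotoxicity counter screen: intracellular ATP quantified by CellTiter-Glo luminescence in the same ARE-bla HepG2 plates, after 16 h compound exposure and a 2 h beta-lactamase substrate step.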

[15] = qHTS assay for cell viability of HEK293 cells (AID 743288); details: ATP luminescence (CellTiter-Glo), 18 h; max response: stronger effect = lower value; also: nearly all actives have a fitted effect of over 50% in size
How it was run: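 Total intracellular ATP, measured with a luciferase-coupled reagent, indicates the number of viable HEK293 cells. Exposure to test chemicals lasts 18 h at 37 C in 1,536-well format at 2,000 cells/well.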

[16] = qHTS assay for cell viability of the p53RE-bla HCT-116 cell line (AID 743292); also: nearly all actives have a fitted effect of over 55% in size
How it was run: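 Quantitative high-throughput format: compounds in DMSO were pinned onto p53RE-bla HCT-116 cells (4,000/well) and incubated 16 h at 37 C. Total intracellular ATP, read by CellTiter-Glo luminescence, reflects viable cell number.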

[17] = target: Nuclear receptor subfamily 1 group I member 2 (Rattus norvegicus) (UniProt Q9R1A7); experiment: qHTS assay for small molecule activators of the rat pregnane X receptor (rPXR) signaling pathway (AID 651751; call rule not given here); details: rPXR reporter cells, luciferase (One-Glo), 24 h
[18] = qHTS assay for small molecule activators of the human pregnane X receptor (PXR) signaling pathway (AID 720659; call rule not given here)
[19] = qHTS assay for small molecule activators of the nuclear factor-kappa B (NF-kB) signaling pathway (AID 651749; active = well fitted activation curve with a large enough effect in the signal ratio; the % refers to the signal ratio; also: series mostly up to about 77 µM); details: NF-kB-bla ME-180 cells, beta-lactamase FRET ratio, 16 h; activation: stronger effect = higher value
How it was run: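 Readout: beta-lactamase reporter driven by an NF-kB response element, detected fluorescently as loss of FRET. Cells were the ME-180 line, treated 16 hr at 37C with pin-transferred compound.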

[20] = qHTS assay for small molecule agonists of the antioxidant response element (ARE) signaling pathway measured by Nrf2-dependant transcriptional activity (AID 720636; active = well fitted curve in the direction sought with a large enough effect in the repeat runs; an effect the other way counts as inactive or inconclusive;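 also: HepG2 cells with an ARE-driven luciferase reporter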)
How it was run: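 First, ARE-luc HepG2 cells attached for 6 hr at 37 C in 1% dialyzed FBS medium. Next, compound or DMSO was added and incubated 16 hr. Finally, ONE-Glo reagent was added and luminescence measured after 30 min.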

Thyroid hormone receptor beta (Homo sapiens), sequence (P10828 whole entry, looked up): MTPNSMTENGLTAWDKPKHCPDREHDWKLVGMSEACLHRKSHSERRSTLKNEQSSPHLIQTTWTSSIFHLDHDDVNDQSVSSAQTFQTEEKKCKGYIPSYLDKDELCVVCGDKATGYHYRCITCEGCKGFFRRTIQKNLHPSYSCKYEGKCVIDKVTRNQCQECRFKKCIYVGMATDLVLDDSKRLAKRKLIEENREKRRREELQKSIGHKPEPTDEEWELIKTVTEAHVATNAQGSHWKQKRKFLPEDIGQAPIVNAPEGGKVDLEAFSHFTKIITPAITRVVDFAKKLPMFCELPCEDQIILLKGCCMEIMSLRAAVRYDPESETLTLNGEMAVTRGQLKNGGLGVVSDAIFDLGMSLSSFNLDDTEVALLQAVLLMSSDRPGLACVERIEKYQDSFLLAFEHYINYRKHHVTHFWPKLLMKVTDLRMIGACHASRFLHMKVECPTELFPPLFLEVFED
Nuclear receptor subfamily 1 group I member 2 (Rattus norvegicus), sequence (Q9R1A7 whole entry, looked up): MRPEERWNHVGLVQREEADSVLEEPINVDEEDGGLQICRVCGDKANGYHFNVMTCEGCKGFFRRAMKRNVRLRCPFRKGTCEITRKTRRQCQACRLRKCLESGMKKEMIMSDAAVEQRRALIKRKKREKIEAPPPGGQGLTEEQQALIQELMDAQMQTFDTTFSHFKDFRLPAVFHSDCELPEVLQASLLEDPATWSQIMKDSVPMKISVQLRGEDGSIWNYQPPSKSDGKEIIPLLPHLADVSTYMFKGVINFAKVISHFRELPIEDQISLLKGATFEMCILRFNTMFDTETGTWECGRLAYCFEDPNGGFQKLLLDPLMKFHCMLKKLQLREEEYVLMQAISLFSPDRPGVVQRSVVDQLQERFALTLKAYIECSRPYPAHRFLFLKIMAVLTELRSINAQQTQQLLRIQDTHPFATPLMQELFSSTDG
Peroxisome proliferator-activated receptor alpha (Homo sapiens), sequence (Q07869 whole entry, looked up): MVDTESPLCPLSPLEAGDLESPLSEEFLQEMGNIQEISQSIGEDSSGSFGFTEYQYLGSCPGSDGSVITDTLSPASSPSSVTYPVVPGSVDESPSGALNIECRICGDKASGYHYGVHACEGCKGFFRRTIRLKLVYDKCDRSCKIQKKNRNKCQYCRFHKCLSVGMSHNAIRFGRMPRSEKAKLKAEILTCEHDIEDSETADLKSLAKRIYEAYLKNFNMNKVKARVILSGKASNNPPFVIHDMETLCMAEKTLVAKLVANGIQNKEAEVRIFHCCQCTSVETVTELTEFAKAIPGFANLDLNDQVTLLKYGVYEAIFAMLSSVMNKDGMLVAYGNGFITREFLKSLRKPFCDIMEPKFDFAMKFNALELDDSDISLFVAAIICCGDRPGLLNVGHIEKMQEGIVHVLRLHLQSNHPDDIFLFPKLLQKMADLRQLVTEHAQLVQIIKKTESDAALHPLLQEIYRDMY
Glucocorticoid receptor (Homo sapiens), sequence (P04150 whole entry, looked up): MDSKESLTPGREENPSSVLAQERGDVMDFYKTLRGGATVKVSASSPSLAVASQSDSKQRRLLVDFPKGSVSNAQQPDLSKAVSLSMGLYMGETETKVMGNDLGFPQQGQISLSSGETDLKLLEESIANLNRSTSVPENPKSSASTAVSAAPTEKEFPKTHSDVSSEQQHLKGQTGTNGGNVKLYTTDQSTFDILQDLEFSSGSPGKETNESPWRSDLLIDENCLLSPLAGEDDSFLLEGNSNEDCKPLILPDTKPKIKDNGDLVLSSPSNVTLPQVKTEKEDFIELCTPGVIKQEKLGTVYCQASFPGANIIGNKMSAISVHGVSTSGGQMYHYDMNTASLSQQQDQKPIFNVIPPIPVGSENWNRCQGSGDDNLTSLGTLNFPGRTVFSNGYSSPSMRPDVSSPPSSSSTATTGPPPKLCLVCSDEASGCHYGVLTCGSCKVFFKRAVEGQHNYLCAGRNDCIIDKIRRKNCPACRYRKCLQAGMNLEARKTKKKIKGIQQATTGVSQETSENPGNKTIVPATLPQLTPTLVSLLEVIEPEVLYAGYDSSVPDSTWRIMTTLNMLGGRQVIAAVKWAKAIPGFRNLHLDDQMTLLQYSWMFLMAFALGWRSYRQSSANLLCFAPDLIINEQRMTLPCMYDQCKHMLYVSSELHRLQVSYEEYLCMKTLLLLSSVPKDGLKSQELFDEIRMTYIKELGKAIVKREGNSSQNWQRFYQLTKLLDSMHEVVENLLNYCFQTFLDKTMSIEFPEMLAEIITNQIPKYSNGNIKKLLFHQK
Peroxisome proliferator-activated receptor gamma (Homo sapiens), sequence (P37231 whole entry, looked up): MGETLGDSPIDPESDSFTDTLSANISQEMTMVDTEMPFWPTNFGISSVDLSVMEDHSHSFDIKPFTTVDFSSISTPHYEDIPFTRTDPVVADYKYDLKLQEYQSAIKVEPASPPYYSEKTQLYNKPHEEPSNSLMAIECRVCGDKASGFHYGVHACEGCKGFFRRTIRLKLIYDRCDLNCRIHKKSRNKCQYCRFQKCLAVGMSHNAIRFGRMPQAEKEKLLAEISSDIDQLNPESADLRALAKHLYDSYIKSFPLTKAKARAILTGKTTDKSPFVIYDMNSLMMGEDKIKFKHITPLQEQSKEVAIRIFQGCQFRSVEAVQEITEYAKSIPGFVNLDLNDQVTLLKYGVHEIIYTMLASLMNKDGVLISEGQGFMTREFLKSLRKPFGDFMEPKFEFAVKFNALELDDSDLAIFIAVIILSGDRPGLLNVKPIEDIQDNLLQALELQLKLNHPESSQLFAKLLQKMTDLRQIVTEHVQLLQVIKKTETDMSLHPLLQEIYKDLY
Estrogen receptor (Homo sapiens), sequence (P03372 whole entry, looked up): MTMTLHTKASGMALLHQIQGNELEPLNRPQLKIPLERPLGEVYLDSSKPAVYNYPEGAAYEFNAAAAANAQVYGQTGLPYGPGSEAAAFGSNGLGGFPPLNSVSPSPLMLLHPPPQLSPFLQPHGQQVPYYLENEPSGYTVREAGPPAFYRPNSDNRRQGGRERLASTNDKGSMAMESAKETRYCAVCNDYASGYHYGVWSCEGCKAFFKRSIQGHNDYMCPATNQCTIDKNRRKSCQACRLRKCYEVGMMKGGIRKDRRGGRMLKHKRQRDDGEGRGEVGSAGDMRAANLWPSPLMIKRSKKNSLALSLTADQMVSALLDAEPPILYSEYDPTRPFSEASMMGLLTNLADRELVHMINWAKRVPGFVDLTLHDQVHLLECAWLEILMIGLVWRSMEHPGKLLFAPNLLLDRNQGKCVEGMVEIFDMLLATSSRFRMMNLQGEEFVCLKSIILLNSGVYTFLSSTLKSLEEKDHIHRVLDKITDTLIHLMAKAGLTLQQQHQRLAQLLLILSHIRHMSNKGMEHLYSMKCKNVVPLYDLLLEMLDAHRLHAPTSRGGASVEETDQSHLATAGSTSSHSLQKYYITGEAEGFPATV
Retinoic acid receptor RXR-alpha (Homo sapiens), sequence (P19793 whole entry, looked up): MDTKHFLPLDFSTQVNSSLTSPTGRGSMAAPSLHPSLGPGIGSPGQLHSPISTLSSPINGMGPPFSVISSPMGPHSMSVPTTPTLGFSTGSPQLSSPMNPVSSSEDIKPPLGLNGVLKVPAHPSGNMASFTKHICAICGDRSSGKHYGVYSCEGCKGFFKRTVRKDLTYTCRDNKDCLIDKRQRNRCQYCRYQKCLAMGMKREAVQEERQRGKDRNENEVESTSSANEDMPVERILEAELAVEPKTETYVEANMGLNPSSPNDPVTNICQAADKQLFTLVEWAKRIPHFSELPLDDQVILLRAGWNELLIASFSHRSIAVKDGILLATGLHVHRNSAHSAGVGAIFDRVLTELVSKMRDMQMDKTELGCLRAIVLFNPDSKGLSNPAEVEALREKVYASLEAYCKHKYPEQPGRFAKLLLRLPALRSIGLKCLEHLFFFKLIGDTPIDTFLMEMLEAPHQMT
Peroxisome proliferator-activated receptor delta (Homo sapiens), sequence (Q03181 whole entry, looked up): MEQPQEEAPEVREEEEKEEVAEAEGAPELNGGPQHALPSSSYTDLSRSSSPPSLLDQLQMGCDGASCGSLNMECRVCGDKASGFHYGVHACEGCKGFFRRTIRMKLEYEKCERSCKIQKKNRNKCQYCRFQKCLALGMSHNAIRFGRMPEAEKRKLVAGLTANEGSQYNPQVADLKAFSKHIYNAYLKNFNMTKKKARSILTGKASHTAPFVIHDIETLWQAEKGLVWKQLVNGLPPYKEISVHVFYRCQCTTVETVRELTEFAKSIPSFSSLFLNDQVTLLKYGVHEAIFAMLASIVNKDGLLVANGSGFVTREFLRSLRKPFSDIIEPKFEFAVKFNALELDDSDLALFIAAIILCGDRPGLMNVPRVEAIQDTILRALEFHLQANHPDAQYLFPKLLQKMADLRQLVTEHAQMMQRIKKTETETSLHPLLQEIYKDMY

Row | Compound | Potency [1] | Potency [2] | Potency [3] | max response [4] [%] | Potency [5] | outcome [6] | max response [7] [%] | Potency [8] | Potency [9] | max response [10] [%] | max response [11] | activation [12] | max response [13] | max response [14] | max response [15] | Potency [16] | max response [17] | outcome [18] | activation [19] | Potency [20]
1 | CCCCCCCCCCCCCO | inactive | inactive | inactive | 18.2 | inactive | inactive | -5.38 | inactive | inactive | -5.73 | 3.57% (inactive) | 0.322% (inactive) | 1.19% (inactive) | -9.94% (inactive) | -5.94% (inactive) | inactive | 1.91% (inactive) | inactive | – | –
2 | OC1CCCCCCCCCCC1 | inactive | inactive | inactive | 17.8 | inactive | inactive | 10.2 | inactive | inactive | -1.99 | -4.46% (inactive) | 1.93% (inactive) | -2.43% (inactive) | 3.88% (inactive) | -8% (inactive) | inactive | -3.86% (inactive) | inactive | 0.918% (inactive) | inactive
3 | CCCCOCCOCCOC(C)=O | inactive | inactive | inactive | 11.1 | inactive | inactive | -16.2 | inactive | inactive | – | – | -2.27% (inactive) | -0.313% (inactive) | -1.74% (inactive) | 5.77% (inactive) | inactive | -2.22% (inactive) | inactive | -2.2% (inactive) | inactive
4 | CN(C)C(=O)Nc1ccccc1 | inactive | inactive | – | 13.2 | inactive | inactive | -10.1 | inactive | inactive | -0.672 | -1.05% (inactive) | 2.58% (inactive) | -2.12% (inactive) | 1.07% (inactive) | 1.22% (inactive) | inactive | 1.09% (inactive) | inactive | -1.78% (inactive) | inactive
5 | Cc1ccc(S(=O)(=O)N=C=O)cc1 | inactive | inactive | inactive | 5.8 | inactive | inactive | 15.4 | inactive | inactive | -8.47 | 12.7% (inactive) | -0.31% (inactive) | -0.858% (inactive) | -7.8% (inactive) | -6.04% (inactive) | inactive | -1.2% (inactive) | inactive | -0.506% (inactive) | –
